From PubChem BioAssay (NCI)
The panel holds about 83,000 compounds, 20% with a hit somewhere; the sample as a whole holds those more often.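 Note: values are percent growth. 100 is the growth of untreated cells, values between 100 and 0 indicate rising inhibition; between -100 and 0 indicates cell death.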 The source made the active and inactive calls. How the source made its calls: active means growth percent below 10; inactive means the rest.

Legend:
Assay in all cases: NCI-60 one-dose screen, 48 h (100 = growth as untreated, 0 = no growth, -100 = all killed)
SK-MEL-2 melanoma = conditions: 10 µM unless noted
EKVX NSCLC = conditions: 10 µM unless noted
SN12C renal = conditions: 10 µM unless noted
UO-31 renal = conditions: 10 µM unless noted
TK-10 renal = conditions: 10 µM unless noted
ACHN renal = conditions: 10 µM unless noted
CAKI-1 renal = conditions: 10 µM unless noted
A498 renal = conditions: 10 µM
HL-60(TB) leukemia = conditions: 10 µM unless noted
CCRF-CEM leukemia = conditions: 10 µM unless noted
MOLT-4 leukemia = conditions: 10 µM unless noted
SR leukemia = conditions: 10 µM unless noted
RPMI-8226 leukemia = conditions: 10 µM unless noted
OVCAR-8 ovarian = conditions: 10 µM unless noted
OVCAR-5 ovarian = conditions: 10 µM unless noted
OVCAR-4 ovarian = conditions: 10 µM unless noted
SK-OV-3 ovarian = conditions: 10 µM unless noted
IGROV1 ovarian = conditions: 10 µM unless noted
OVCAR-3 ovarian = conditions: 10 µM unless noted
HS 578T breast = conditions: 10 µM unless noted

Measured: growth

Fc1c[c-]c(-c2ccccn2)c(F)c1.[CH3-].[Pt+2].c1ccc([PH+](c2ccccc2)c2ccccn2)cc1
inactive: OVCAR-8 ovarian 10.3%
active: SK-MEL-2 melanoma -34.1% | EKVX NSCLC 4.9% | SN12C renal 3.34% | UO-31 renal -71.9% | TK-10 renal -1.18% | ACHN renal -80.4% | CAKI-1 renal -56.2% | A498 renal -21% | HL-60(TB) leukemia -6.41% | CCRF-CEM leukemia 9.35% | MOLT-4 leukemia 8.87% | SR leukemia -2.4% | RPMI-8226 leukemia -8.21% | OVCAR-5 ovarian -48.1% | OVCAR-4 ovarian -2.32% | SK-OV-3 ovarian 5.32% | IGROV1 ovarian -12% | OVCAR-3 ovarian -22.2% | HS 578T breast -1.24%

Clc1cccc(NCOOC2(OOCNc3cccc(Cl)c3)CCCCC2)c1
active: UO-31 renal -73.7% | SR leukemia -41.4% | IGROV1 ovarian -33.2%
inactive: SK-MEL-2 melanoma 80.8% | EKVX NSCLC 55.1% | SN12C renal 91.9% | TK-10 renal 86.3% | ACHN renal 38.8% | CAKI-1 renal 12.3% | A498 renal 61% | HL-60(TB) leukemia 39.1% | CCRF-CEM leukemia 36.7% | MOLT-4 leukemia 72.4% | RPMI-8226 leukemia 53.1% | OVCAR-8 ovarian 30.3% | OVCAR-5 ovarian 82.5% | OVCAR-4 ovarian 107% | SK-OV-3 ovarian 94.7% | OVCAR-3 ovarian 79.7% | HS 578T breast 98.4%

C/C(=C\c1ccn(-c2ccc(N)c(F)c2)n1)[C@@H]1C[C@@H]2O[C@]2(C)CCC[C@H](C)[C@H](O)[C@@H](C)C(=O)C(C)(C)[C@@H](O)CC(=O)O1
inactive: SK-MEL-2 melanoma 23.2% | EKVX NSCLC 42.2% | SN12C renal 35.7% | UO-31 renal 36.9% | TK-10 renal 44.6% | ACHN renal 44.6% | CAKI-1 renal 37.5% | A498 renal 13% | CCRF-CEM leukemia 12.1% | OVCAR-8 ovarian 24.7% | OVCAR-5 ovarian 19.4% | OVCAR-4 ovarian 52.2% | SK-OV-3 ovarian 50.7% | IGROV1 ovarian 34%
active: HL-60(TB) leukemia 5.44% | MOLT-4 leukemia 6.16% | SR leukemia 9.07% | RPMI-8226 leukemia 8.95% | OVCAR-3 ovarian 2.8% | HS 578T breast 2.63%

O=C1C(=Cc2cn(Cc3ccccc3)c3ccccc23)C(=O)N(Cc2ccccc2)C(=O)N1Cc1ccccc1
active: A498 renal -95.7% | OVCAR-5 ovarian -7.28%
inactive: SK-MEL-2 melanoma 83.9% | EKVX NSCLC 97.5% | SN12C renal 101% | UO-31 renal 73.3% | TK-10 renal 40.7% | ACHN renal 86.2% | CAKI-1 renal 94.6% | HL-60(TB) leukemia 96.4% | CCRF-CEM leukemia 118% | MOLT-4 leukemia 95.2% | SR leukemia 87.2% | RPMI-8226 leukemia 93.2% | OVCAR-8 ovarian 83.5% | OVCAR-4 ovarian 57.3% | SK-OV-3 ovarian 47.7% | IGROV1 ovarian 75.8% | OVCAR-3 ovarian 97.7% | HS 578T breast 90.7%

O=C(Nc1ccncc1F)c1cn(CC2CC2)c2ccccc12
inactive: SK-MEL-2 melanoma 98.8% | EKVX NSCLC 89.2% | SN12C renal 102% | UO-31 renal 93.9% | TK-10 renal 103% | ACHN renal 108% | CAKI-1 renal 98.2% | A498 renal 91% | HL-60(TB) leukemia 100% | CCRF-CEM leukemia 102% | MOLT-4 leukemia 101% | SR leukemia 116% | RPMI-8226 leukemia 91.9% | OVCAR-8 ovarian 101% | OVCAR-5 ovarian 113% | OVCAR-4 ovarian 97.7% | SK-OV-3 ovarian 105% | IGROV1 ovarian 109% | OVCAR-3 ovarian 110% | HS 578T breast 98.7%

COc1ccc(/C=C\c2cc(OC)c(OC)c(OC)c2)cc1OCC(=O)Nc1nc2ccc(C(F)(F)F)cc2s1
active: SK-MEL-2 melanoma -2.78% | TK-10 renal 8.6% | OVCAR-3 ovarian -51.8% | HS 578T breast -8.14%
inactive: EKVX NSCLC 77.3% | SN12C renal 45.8% | UO-31 renal 21% | ACHN renal 38.2% | CAKI-1 renal 24.5% | A498 renal 14.3% | HL-60(TB) leukemia 11.8% | CCRF-CEM leukemia 25.4% | MOLT-4 leukemia 16.3% | SR leukemia 26.5% | RPMI-8226 leukemia 21.2% | OVCAR-8 ovarian 17.5% | OVCAR-5 ovarian 94.1% | OVCAR-4 ovarian 57.4% | SK-OV-3 ovarian 10.8% | IGROV1 ovarian 19.3%

CC(C)=CCc1c(O)c(C(=O)CC(C)C)c(O)c2c(-c3ccccc3)cc(=O)oc12
inactive: SK-MEL-2 melanoma 40.5% | EKVX NSCLC 36.7% | SN12C renal 33.7% | UO-31 renal 44.9% | TK-10 renal 56.8% | ACHN renal 59.4% | CAKI-1 renal 52.4% | A498 renal 32.6% | HL-60(TB) leukemia 27.5% | CCRF-CEM leukemia 23.6% | MOLT-4 leukemia 38.5% | SR leukemia 41.5% | OVCAR-8 ovarian 47.6% | OVCAR-5 ovarian 84.9% | OVCAR-4 ovarian 68.7% | SK-OV-3 ovarian 60.9% | IGROV1 ovarian 62.9% | OVCAR-3 ovarian 33.9% | HS 578T breast 47%
active: RPMI-8226 leukemia 8.71%

CSc1nc(Cl)cc(N2CC2)n1
inactive: SK-MEL-2 melanoma 120% | EKVX NSCLC 106% | SN12C renal 104% | UO-31 renal 114% | TK-10 renal 107% | ACHN renal 109% | CAKI-1 renal 98.3% | A498 renal 122% | HL-60(TB) leukemia 96.6% | CCRF-CEM leukemia 77.6% | MOLT-4 leukemia 108% | SR leukemia 109% | RPMI-8226 leukemia 73.8% | OVCAR-8 ovarian 101% | OVCAR-5 ovarian 111% | OVCAR-4 ovarian 114% | SK-OV-3 ovarian 115% | IGROV1 ovarian 123% | OVCAR-3 ovarian 117% | HS 578T breast 110%
